# Measured values taken from the supplement of paper PMC6555819.
# Test system: RARg:RXRa (NR concentration 270 nM, RXRa partner concentration 90 nM)
# Experiment: PBM binding z-score (relative to random genomic background probes); higher = stronger binding; sequences stand for … in GC…GCGATTGACAGCGTAGAATGAAGG
# In short: (§1)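 Binding z-scores were set against random background probes. The data came from custom Agilent 4×180K protein-binding microarrays carrying double-stranded probes with 34-nt variable regions, incubated 1 h with ligand-free nuclear receptor dimers. Partner-specific antibodies detected binding, and scanned fluorescence was regression-normalized.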
row,Sequence,PBM binding z-score
1,CCAGACAGGTGAGAAGGTCACTCAGCCTCGATTA,4.65
2,ATAGGTAGGTTATCGGGTCATTCAGTTTGCGCAT,3.46
3,CCCTACGGGTCAAGGTTATAGCACGGGTGGTACG,5.05
4,ATCGAAATGTCGACGAGGTGAGTATACACCGTTT,0.712
5,ATACCAAGGTGATCGTGAGGTCGTTGAGACTAAC,2.25
6,CCGACTGGGGCAAAGGTTAGCATACTCAGTACGA,2.76
7,CCTTACGGGTCACTGACAGGGTATAGCATTTGGA,5.05
8,CGTCTAAGGTCAATGCTAGGTCAGTGAAAGCATT,7.91
9,ATCGAAAGGTCGTGAGGTGAGTATGCAGAAAGGC,4.63
10,CCTGCTAGGTCATGATCAGCTAATCTACAGTATG,3.89
11,ATCTCTAGGTCACAAGTTCAGTGAAAGAGAGGAC,5.58
12,TAGCCTAGGTCATTCATGGGCCAGTATAGAAAGC,4.74
13,AGAACGAGTGCACGCTGAGTTGATAGCAGAGTAG,0.354
14,TCTTGTAAATCAGCAGGTTAAGAAAGCTGGCCAA,-0.0885
15,GCTAGCAGACCATTTGGGTCACTCAATGACGGGC,0.72
16,CGTCAAAGTTCAAGGTAACGTAGCAGAAAGCAGC,5.5
17,GCTAGTTGGCCAGTAAAAGGTCACACACCGGTCG,5.15
18,TAGCCTAGGTCATGCGGGCAAGTATAGTGTCGGC,4
19,ATATGTAGGTTAAGGGTCATCCAGGTTGGTTCGC,5.45
20,CCTACTGGGCCAAAAAGGTCATTGCTGCCGATAA,4.63

row,Sequence,PBM binding z-score
1,GCTAGTTGGTCAGTAAAAGGTCACACGCCGGTCG,5.72
2,GCTCGGAGGACATGGTCAGAGCTTTGTCCGTAGA,-0.271
3,TCATATAGGTAAAATGTGAAAGTCGGTGTGGTAA,0.0549
4,CTCGAAAGTTCGTGCTCAGGTGAGTATACCAAAC,2.29
5,CGTCAAAGTTCAACTAAGGAAACGTAAAGCACGC,5.97
6,AGGATGAGGTTAAGATCAGGGAAACAGAATACAT,2.1
7,CCTATTAGTTGACCATCAGGGCAACCGAAGCTCG,0.553
8,CCGAGTAGGTTATGAGGCATTCAGGCAACGGTGA,0.306
9,TGAATGAGGTTATAAGATCAGGTAACGTTGCAAA,1.41
10,TAGCCTAGGTCATGGACCAGTATACCACGCGAAC,4.03
11,GCTAGCAGGCCATTTGGGTCACTCGATGACGGGC,0.925
12,ACTAGTTTGTCAGCTGAGGTCACACACAATTCGG,3.85
13,TCTAGCAGGCCAGAGGGTCCCTCAAGAGGTACGG,-0.337
14,GCTATTAGTTGAAAGGGCAACCAAATGATTCTCG,1.54
15,CGAACTAGGTCATGCAGGACAGTGAATACATTGA,3.87
16,CCTAGCAGGTCAGGGTCACTCAAGCATTTCGCTT,5.02
17,AGAATGAGGTTCTTAAGATCAGGGAATTGCGGTC,-0.106
18,TTACCAAGGTAAAGGTCGTTGATCCCTCTGTAGA,1.95
19,GCTTACGGGTCAAAGGTAATAGCATGAATAGAAT,5.3
20,TCATATAGGTAATATAGGTGAAAGTCGGCATCTA,0.454

# Test system: RARg homodimer (NR concentration 270 nM)
# Experiment: as above
# In short: as §1
row,Sequence,PBM binding z-score
1,CCAGACAGGTGAGAAGGTCACTCAGCCTCGATTA,3.85
2,ATAGGTAGGTTATCGGGTCATTCAGTTTGCGCAT,2.72
3,CCCTACGGGTCAAGGTTATAGCACGGGTGGTACG,4.83
4,ATCGAAATGTCGACGAGGTGAGTATACACCGTTT,0.657
5,ATACCAAGGTGATCGTGAGGTCGTTGAGACTAAC,0.747
6,CCGACTGGGGCAAAGGTTAGCATACTCAGTACGA,1.55
7,CCTTACGGGTCACTGACAGGGTATAGCATTTGGA,4.61
8,CGTCTAAGGTCAATGCTAGGTCAGTGAAAGCATT,7.34
9,ATCGAAAGGTCGTGAGGTGAGTATGCAGAAAGGC,4.17
10,CCTGCTAGGTCATGATCAGCTAATCTACAGTATG,4.57
11,ATCTCTAGGTCACAAGTTCAGTGAAAGAGAGGAC,6.02
12,TAGCCTAGGTCATTCATGGGCCAGTATAGAAAGC,4.57
13,AGAACGAGTGCACGCTGAGTTGATAGCAGAGTAG,0.356
14,TCTTGTAAATCAGCAGGTTAAGAAAGCTGGCCAA,-0.347
15,GCTAGCAGACCATTTGGGTCACTCAATGACGGGC,0.826
16,CGTCAAAGTTCAAGGTAACGTAGCAGAAAGCAGC,6.15
17,GCTAGTTGGCCAGTAAAAGGTCACACACCGGTCG,4.08
18,TAGCCTAGGTCATGCGGGCAAGTATAGTGTCGGC,4.38
19,ATATGTAGGTTAAGGGTCATCCAGGTTGGTTCGC,4.39
20,CCTACTGGGCCAAAAAGGTCATTGCTGCCGATAA,4.02

row,Sequence,PBM binding z-score
1,GCTAGTTGGTCAGTAAAAGGTCACACGCCGGTCG,5.2
2,GCTCGGAGGACATGGTCAGAGCTTTGTCCGTAGA,0.158
3,TCATATAGGTAAAATGTGAAAGTCGGTGTGGTAA,-0.0961
4,CTCGAAAGTTCGTGCTCAGGTGAGTATACCAAAC,1.52
5,CGTCAAAGTTCAACTAAGGAAACGTAAAGCACGC,6.45
6,AGGATGAGGTTAAGATCAGGGAAACAGAATACAT,1.71
7,CCTATTAGTTGACCATCAGGGCAACCGAAGCTCG,0.807
8,CCGAGTAGGTTATGAGGCATTCAGGCAACGGTGA,0.215
9,TGAATGAGGTTATAAGATCAGGTAACGTTGCAAA,1.13
10,TAGCCTAGGTCATGGACCAGTATACCACGCGAAC,4.21
11,GCTAGCAGGCCATTTGGGTCACTCGATGACGGGC,1.25
12,ACTAGTTTGTCAGCTGAGGTCACACACAATTCGG,3.7
13,TCTAGCAGGCCAGAGGGTCCCTCAAGAGGTACGG,-0.396
14,GCTATTAGTTGAAAGGGCAACCAAATGATTCTCG,1.36
15,CGAACTAGGTCATGCAGGACAGTGAATACATTGA,4.66
16,CCTAGCAGGTCAGGGTCACTCAAGCATTTCGCTT,5.1
17,AGAATGAGGTTCTTAAGATCAGGGAATTGCGGTC,-0.186
18,TTACCAAGGTAAAGGTCGTTGATCCCTCTGTAGA,1.08
19,GCTTACGGGTCAAAGGTAATAGCATGAATAGAAT,4.22
20,TCATATAGGTAATATAGGTGAAAGTCGGCATCTA,0.522
